# Data from the supplement of paper PMC8728848.
# The entries come from a sample that favours the strongest signals as a whole.
# Key:
# Assay in all cases: glycan array binding signal (z-score within array); higher = stronger binding
# Settings in all cases: glycan notation: IUPAC condensed, linker removed; mutation: D229G
# [1] = biological target: Fuc(a1-2)Gal(b1-3)GlcNAc(b1-2)Man(a1-3)[Fuc(a1-2)Gal(b1-3)GlcNAc(b1-2)Man(a1-6)]Man(b1-4)GlcNAc(b1-4)GlcNAc
# How it was run: (§1)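 Glycan array binding is given as a within-array Z-score, which can be read as non-binding when negative. The arrays, 3228 of them, came from the Consortium for Functional Glycomics database and were retained only where the protein sequence was available. Z-scores were averaged across arrays of the same protein sequence at different concentrations or buffers and across linkers.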
# [2] = biological target: Fuc(a1-2)Gal(b1-3)GlcNAc(b1-3)GalNAc
# How it was run: as §1
# [3] = biological target: Fuc(a1-2)Gal(b1-3)GlcNAc(b1-3)[Gal(b1-4)GlcNAc(b1-6)]Gal(b1-4)Glc
# How it was run: as §1
# Fuc(a1-2)Gal(b1-4)GlcNAc = biological target: Fuc(a1-2)Gal(b1-4)GlcNAc
# How it was run: as §1
# [4] = biological target: Fuc(a1-2)Gal(b1-4)GlcNAc(b1-3)Gal(b1-4)GlcNAc(b1-3)Gal(b1-4)GlcNAc
# How it was run: as §1
# [5] = biological target: Fuc(a1-2)Gal(b1-4)[Fuc(a1-3)]GlcNAc(b1-3)Gal(b1-4)[Fuc(a1-3)]GlcNAc
# How it was run: as §1
# [6] = biological target: Fuc(a1-2)Gal3S(b1-4)GlcNAc
# How it was run: as §1
# Fuc(a1-2)Gal6S(b1-4)Glc = biological target: Fuc(a1-2)Gal6S(b1-4)Glc
# How it was run: as §1
# [7] = biological target: Fuc(a1-2)[Gal(a1-3)]Gal(b1-3)GlcNAc(b1-2)Man(a1-3)[Fuc(a1-2)[Gal(a1-3)]Gal(b1-3)GlcNAc(b1-2)Man(a1-6)]Man(b1-4)GlcNAc(b1-4)GlcNAc
# How it was run: as §1
# [8] = biological target: Fuc(a1-2)[Gal(a1-3)]Gal(b1-3)GlcNAc(b1-6)GalNAc
# How it was run: as §1
# [9] = biological target: Fuc(a1-2)[Gal(a1-3)]Gal(b1-4)GlcNAc(b1-2)Man(a1-3)[Fuc(a1-2)[Gal(a1-3)]Gal(b1-4)GlcNAc(b1-2)Man(a1-6)]Man(b1-4)GlcNAc(b1-4)GlcNAc
# How it was run: as §1
# [10] = biological target: Fuc(a1-2)[Gal(a1-3)]Gal(b1-4)GlcNAc(b1-6)GalNAc
# How it was run: as §1
# [11] = biological target: Fuc(a1-2)[Gal(a1-3)]Gal(b1-4)[Fuc(a1-3)]GlcNAc(b1-3)GalNAc
# How it was run: as §1
# [12] = biological target: Fuc(a1-2)[GalNAc(a1-3)]Gal(b1-4)GlcNAc(b1-2)Man
# How it was run: as §1
# [13] = biological target: Fuc(a1-2)[GalNAc(a1-3)]Gal(b1-4)GlcNAc(b1-3)[Fuc(a1-2)[GalNAc(a1-3)]Gal(b1-4)GlcNAc(b1-6)]GalNAc
# How it was run: as §1
# [14] = biological target: Fuc(a1-2)[GalNAc(a1-3)]Gal(b1-4)[Fuc(a1-3)]GlcNAc(b1-3)GalNAc
# How it was run: as §1
# [15] = biological target: Fuc(a1-3)[Gal(b1-4)]GlcNAc(b1-3)Gal(b1-4)[Fuc(a1-3)]GlcNAc(b1-3)Gal(b1-4)[Fuc(a1-3)]GlcNAc
# How it was run: as §1
# [16] = biological target: Fuc(a1-3)[Gal3S(b1-4)]GlcNAc6S
# How it was run: as §1
# Gal(a1-3)Gal(b1-3)GlcNAc = biological target: Gal(a1-3)Gal(b1-3)GlcNAc
# How it was run: as §1
# [17] = biological target: Gal(a1-3)Gal(b1-3)GlcNAc(b1-2)Man(a1-3)[Gal(a1-3)Gal(b1-3)GlcNAc(b1-2)Man(a1-6)]Man(b1-4)GlcNAc(b1-4)GlcNAc
# How it was run: as §1
# Gal(b1-2)Gal = biological target: Gal(b1-2)Gal
# How it was run: as §1
# Gal(b1-3)Gal = biological target: Gal(b1-3)Gal
# How it was run: as §1
# [18] = biological target: Gal(b1-3)GlcNAc(b1-3)Gal(b1-4)GlcNAc(b1-3)Gal(b1-4)GlcNAc(b1-2)[Gal(b1-3)GlcNAc(b1-3)Gal(b1-4)GlcNAc(b1-3)Gal(b1-4)GlcNAc(b1-6)]Man(a1-6)[Gal(b1-3)GlcNAc(b1-3)Gal(b1-4)GlcNAc(b1-3)Gal(b1-4)GlcNAc(b1-2)Man(a1-3)]Man(b1-4)GlcNAc(b1-4)[Fuc(a1-6)]GlcNAc
# How it was run: as §1
# Gal(b1-3)GlcNAc6S = biological target: Gal(b1-3)GlcNAc6S
# How it was run: as §1
# [19] = biological target: Gal(b1-3)[Fuc(a1-4)]GlcNAc(b1-2)Man(a1-3)[Gal(b1-3)[Fuc(a1-4)]GlcNAc(b1-2)Man(a1-6)]Man(b1-4)GlcNAc(b1-4)[Fuc(a1-6)]GlcNAc
# How it was run: as §1
# [20] = biological target: Gal(b1-4)GlcNAc(b1-2)[Gal(b1-4)GlcNAc(b1-4)]Man(a1-3)[Gal(b1-4)GlcNAc(b1-2)Man(a1-6)]Man(b1-4)GlcNAc(b1-4)GlcNAc
# How it was run: as §1
# [21] = biological target: Gal(b1-4)GlcNAc(b1-2)[Gal(b1-4)GlcNAc(b1-4)]Man(a1-3)[GlcNAc(b1-4)][Gal(b1-4)GlcNAc(b1-2)Man(a1-6)]Man(b1-4)GlcNAc(b1-4)GlcNAc
# How it was run: as §1
# [22] = biological target: Gal(b1-4)GlcNAc(b1-3)Gal(b1-3)GalNAc
# How it was run: as §1
# [23] = biological target: Gal(b1-4)GlcNAc(b1-3)Gal(b1-4)GlcNAc(b1-2)Man(a1-3)[Gal(b1-4)GlcNAc(b1-3)Gal(b1-4)GlcNAc(b1-2)Man(a1-6)]Man(b1-4)GlcNAc(b1-4)[Fuc(a1-6)]GlcNAc
# How it was run: as §1
# [24] = biological target: Gal(b1-4)GlcNAc(b1-3)Gal(b1-4)GlcNAc(b1-3)Gal(b1-4)GlcNAc(b1-3)Gal(b1-4)GlcNAc(b1-3)Gal(b1-4)GlcNAc(b1-2)[Gal(b1-4)GlcNAc(b1-3)Gal(b1-4)GlcNAc(b1-3)Gal(b1-4)GlcNAc(b1-3)Gal(b1-4)GlcNAc(b1-3)Gal(b1-4)GlcNAc(b1-6)]Man(a1-6)[Gal(b1-4)GlcNAc(b1-3)Gal(b1-4)GlcNAc(b1-3)Gal(b1-4)GlcNAc(b1-3)Gal(b1-4)GlcNAc(b1-3)Gal(b1-4)GlcNAc(b1-2)Man(a1-3)]Man(b1-4)GlcNAc(b1-4)[Fuc(a1-6)]GlcNAc
# How it was run: as §1
binder,measurement,setting,value
"Epa1-NP-mutant-D229G (Candida glabrata), Q6VBJ0 (protein) MILNPALFLNKCVCIYTTLILLLLTNGGYATSSNDISLASKDPTTFPLGCSPDITTPKKGLSMELYSYDFRKKGSYPCWDAAYLDPNYPRTGYKSHRLLAKVDGVTGNINFYYHATKGCTPQLGHLPASYNYPKPLTMTNFTMLLYGYFRPKVTGFHTFTISADDLLFVNFGAGNAFDCCRRDSSADHFGNYQAYAIWGSKTAKDELTVHLDAGVYYPIRLFYNNREYGGALSFTFKTESNENTVSDFSEYFFSLDDTEEGCPGLISYDSSCASVKTSKIIGIDYHTETPNENLVPITKTIYHLGIPCTGTTTTPLCGSGFYDPLANKCVTINTSSTSSVTKTTSHTTSKEVSFHSSISSQKTLIPKSIPSPYGPIKSQSIPTEMETSSEISSSEYAFSDVISTPSHSPYTKKHSSLNSSSYTSTVIHSLTSYSISQGIFSTSLSEQNITSKSSTDKFSTATSMSNNITQSSIIISQFSTNNENYTTTSMHTSSDKISTETLNNSISTTTSILFSNSSTILKNNTTIISSDKDTHYHPVNPTIVCSTNKTEIICASITQPSISNSNNHWSSSVLKFNSTTVRSTLPSSAGSNETSINVPFSSSTESNTSTSSTSTSNSKMVRSTLPSSAGSNETSISVPFSSSTESNTSTSSTSTSNSKMVRSTLPSSAGSNETSINVPFSSSTESNTSTSSTSTSNSKTVRSTPFSSAGIIMTSLSQRNNKSASSYASSNSKCYNTADSCRKVHSTPSYLLTSSYTSEGVDYDCSLVSTKLKINDTNCVNNKHTTKSCLKTSVTTTIPTLEIKTARKSSSNTIGLHSYPTSSPNKSISSAPIIGYISSFKTIKTASPSYQTSDLTTITTITSLNNPGSTAVENTHESNDKSRKTSSNDISSKHSVIKETKDAVESSNKSHQTNTLKCSSIIIASSSHNSYESLGGTTLTLTLSKVYSPQNNDTLPFLEISEVNPSRTVLPESSKMMQYLTSTEERNKTARNTIATNIVSISTFHFEGEGNAIRMGYTQLLLMLIGIIVMNIGT",glycan array binding signal (z-score),[1],1.63
same,glycan array binding signal (z-score),[2],0.514
same,glycan array binding signal (z-score),[3],1
same,glycan array binding signal (z-score),Fuc(a1-2)Gal(b1-4)GlcNAc,0.427
same,glycan array binding signal (z-score),[4],-0.455
same,glycan array binding signal (z-score),[5],-1.5
same,glycan array binding signal (z-score),[6],1.12
same,glycan array binding signal (z-score),Fuc(a1-2)Gal6S(b1-4)Glc,-0.521
same,glycan array binding signal (z-score),[7],0.17
same,glycan array binding signal (z-score),[8],0.093
same,glycan array binding signal (z-score),[9],2.01
same,glycan array binding signal (z-score),[10],-0.039
same,glycan array binding signal (z-score),[11],2.93
same,glycan array binding signal (z-score),[12],-0.751
same,glycan array binding signal (z-score),[13],0.092
same,glycan array binding signal (z-score),[14],-0.531
same,glycan array binding signal (z-score),[15],-0.559
same,glycan array binding signal (z-score),[16],2.08
same,glycan array binding signal (z-score),Gal(a1-3)Gal(b1-3)GlcNAc,-0.137
same,glycan array binding signal (z-score),[17],3.6
same,glycan array binding signal (z-score),Gal(b1-2)Gal,-1.18
same,glycan array binding signal (z-score),Gal(b1-3)Gal,-0.801
same,glycan array binding signal (z-score),[18],2.48
same,glycan array binding signal (z-score),Gal(b1-3)GlcNAc6S,1.23
same,glycan array binding signal (z-score),[19],2.15
same,glycan array binding signal (z-score),[20],-1.41
same,glycan array binding signal (z-score),[21],-0.683
same,glycan array binding signal (z-score),[22],0.068
same,glycan array binding signal (z-score),[23],0.671
same,glycan array binding signal (z-score),[24],2.8
